The results in this text go back to PubChem BioAssay AID651724 (National Center for Advancing Translational Sciences (NCATS), 2012).

Structures are written as SMILES. Among all 340,000 compounds or so, about 1,700 (0.5%) were called active. Not shown: some 2% with an inconclusive outcome. This is one part of a sample in which actives are shown more often than they occur. A number with no mark means an inactive call. Cut-off read from the data, not from the text of the source: active = activity change below about -65%; inconclusive = mostly about -30% to -63%; inactive = weaker than that.
% is set by controls: 0 for no effect and ±100 for the full control effect.

This test concerns CtBP / adenovirus E1A interaction (AlphaScreen). Nature of the test: qHTS Assay for Inhibitors of the CtBP/E1A Interaction. The following applies: AlphaScreen GST-E1A/His-CtBP binding, 1536-well; stronger effect = lower value. The gist of the method:
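In 5 uL wells, 23 nL compound meets equimolar GST-E1A and His-CtBP (5X stock 125 nM each) for 2 h, 37 °C. Beads (5X, 50 ug/mL) then 1 h, 37 °C, dark.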
For the molecule `COc1cccc(NC(=S)NCCCN2CCOCC2)c1`, the activity change was 5.66%. Turning to `C/C(CC(=O)Nc1ccc(N(C)C)cc1)=N\NC(=O)c1ccccc1F`, the activity change was -8.83%. Regarding `COCC1CCCCN1C(=O)c1cc(COc2ccc(C)c(C)c2)on1` (centres undefined), the activity change was -0.436%. For `Cc1ccc(Cn2c(C)c3cnn(CC(=O)NCc4ccccn4)c(=O)c3c2C)cc1`, the activity change was -24.7%. With `CCOC(=O)N1CCN(C(=O)C(C)NC(=O)c2ccco2)CC1` (centres undefined), the activity change was -2.35%. Consider `Cc1c(NC(=O)CSc2cccc3cccnc23)c(=O)n(-c2ccccc2)n1C`, for which the activity change is -87.1% (active).

Turning to `CC(C)(C)Cc1c(C2CCCCC2)nc2ccc(Br)cn12`, the activity change was 10.7%. Then `Cc1n[nH]c(=O)nc1N/N=C/c1cccs1`, with -89.5% (active); and `Cn1cc(Cl)c(C(=O)NNC(=S)Nc2cccc(Cl)c2)n1`, with -27.4%. `Cc1cccc(C)c1Cn1c(C)c(C(=O)NCc2cccc(Cl)c2)sc1=O`: the activity change is -20%. Regarding `COc1ccc(CC(=O)N/N=C(\C)c2ccccn2)cc1`, the activity change was -73.3% (active). For `O=S(=O)(NCCOc1cccc2cccnc12)c1ccc(F)cc1` the value was 6.61%; for `O=C1c2ccccc2C(=O)N1CCCCCCN1C(=O)c2ccccc2C1=O`, 6.03%; for `COC(=O)[C@]12CCCCC=C1N(CCC1=CCCCC1)C(=O)[C@H](CC(=O)N1CCSCC1)C2`, -7.56%. Regarding `COc1ccc(C(=O)Nc2c(N)nc(SCC(=O)Nc3ccc(C(C)=O)cc3)[nH]c2=O)cc1`, the activity change is -2.12%.

For the molecule `Cc1noc(C)c1-c1ccc(C(=O)NCc2ccncc2)c2occc12`, the activity change was -17.7%.

On to `Cc1cccc(-n2cnc(C(=O)NNC(=S)Nc3ccccc3)c2)n1`, for which the activity change was -91.7% (active). Consider `CCOc1ccc(-n2c(O)c(/C=N/Nc3nnc(C)c(=O)[nH]3)c3ccccc3c2=O)cc1`, for which the activity change is -92.9% (active). Regarding `NC(c1csc(NC(=O)Nc2cccc(C(F)(F)F)c2)n1)C1CCCCC1` (centres undefined), the activity change was -2.68%. Take `Cc1ccccc1OCCC(=O)Nc1c(C)n(C)n(-c2ccccc2)c1=O`: the activity change is -0.0402%. With `COc1ccc2cc1Oc1ccc(cc1)C[C@H]1c3cc(c(OC)cc3CCN1C)Oc1c(O)c(OC)cc3c1[C@H](C2)N(C)CC3`, the activity change was -4.43%. As to `NS(=O)(=O)c1ccc(CCNS(=O)(=O)c2cccc3cccnc23)cc1`, the activity change was 3.18%.

Consider `CCOC(=O)N/N=C/c1cccnc1`, for which the activity change is 25.9%. Then `CC(=O)Nc1cc(-c2cccc(CO)c2)cn2c(-c3cccc(C(F)(F)F)c3)cnc12`, with 3.79%; and `O=C(CN1C(=O)C2C3C=CC(C3)C2C1=O)NCCc1ccccc1Cl` (centres undefined), with 12.6%.

On to `Oc1ccc(-c2nc3ccccc3nc2-c2ccc(O)cc2O)c(O)c1`, for which the activity change was -12.2%.

As to `CN(C(=O)CN1CCN(c2cc(-c3ccc(OCc4ccccc4)cc3)ncn2)CC1)c1ccccc1`, the activity change is 0.325%. For the molecule `CC1(C(=O)NS(=O)(=O)c2ccc3ccccc3c2)CCN1C(=O)C1(c2ccc(Cl)cc2)CCC1` (centres undefined), the activity change is -4.19%.

For the molecule `CCCCCNC(=O)C(c1ccc(OC)cc1)n1c(=O)c(-c2ccccc2)nc2ccccc21` (centres undefined), the activity change is 0%. With `C=CCNC(=O)COc1coc(CN2CCN(Cc3ccccc3)CC2)cc1=O`, the activity change is 2.1%. On to `Oc1c(CN2CCN(c3ccc(F)cc3)CC2)cc(Cl)c2cccnc12`, for which the activity change was -85.8% (active).

As for `COc1ccc(CCCNC(=O)C2Cc3c(-c4cccc(C(N)=O)c4)ccnc3O2)cc1` (centres undefined), the activity change is -0.248%. Then `COc1ccc(/C=N/NC(=O)c2ccncc2)cc1CN1CCCc2ccccc21`, with 13.2%; and `CCOc1ccc(N2C(=O)CSC2=NC#N)cc1`, with -0.654%. Regarding `O=[N+]([O-])c1ccc2nc(-c3ccccn3)[nH]c2c1`, the activity change is -90.6% (active). Regarding `Cc1ccc(-n2ncc3c(Nc4cccc(C(=O)O)c4)ncnc32)cc1`, the activity change is -74.4% (active). `Cc1ccc(S(=O)(=O)N2CCC(=O)N([C@H](COCc3ccccc3)C(C)C)CC2)cc1`: the activity change is 3.58%. Then `COc1ccc(Cc2nnc(N/N=C/c3ccccc3O)[nH]c2=O)cc1OC`, with -73.4% (active); and `Cc1cc([N+](=O)[O-])c(NC2CCCCC2)c([N+](=O)[O-])c1`, with -67.5% (active); and `Cc1nc2c(OCc3ccc(Cl)cc3)cccn2c1N(C)Cc1cccs1`, with -7.51%. For `Cc1ccc(OCCOCCOc2ccc(Br)cc2/C=N\NC(=O)c2ccncc2)cc1` the value was -10.2%. For `CCOC(=O)[C@]12CCCC=C1N(Cc1ccc3c(c1)OCO3)C(=O)[C@H](CC(=O)NCc1cccs1)C2` the value was -17.2%; for `CN(C)C(CNC(=O)c1cc(Br)c(Br)s1)c1ccco1` (centres undefined), 0.728%; for `CN(C)CCNC(=O)c1ccc(-c2cn3c(-c4ccc(Oc5ccccc5)cc4)cnc3cn2)cc1`, -7.14%. Turning to `CCOc1ccc(CCN2C(=S)N([C@@H](CC(C)C)CN3CCC[C@@H]3CN3C(=S)NC[C@@H]3Cc3ccc(O)cc3)C[C@@H]2CC(C)C)cc1`, the activity change is -10.9%.

As to `O=C(COC(=O)c1ccccn1)NNC(=O)c1ccc(Br)cc1`, the activity change was -15.7%.

For the molecule `COc1ccc(C/C(C)=N/NC(=O)c2cc(C)oc2C)cc1`, the activity change was 8.03%. In the case of `Cc1nc2c(OCc3cccc(Cl)c3)cccn2c1N(C)CC1CC1`, the activity change is -6.06%.

As for `Oc1ccc(N=Nc2nccs2)c(O)c1`, the activity change was -92.5% (active). Then `CCCCN(C=O)c1c(CC)nc2c(OCCC3CCCCC3)cccn12`, with -11%. For `COc1cc(/C=N/NC(=O)CNC(=O)c2ccncc2)ccc1OC(C)=O` the value was -2.8%; for `COCCCNc1ccn2nc(-c3ccc(CC(C)C)cc3)cc2n1`, 4.88%; for `CCN(CC)CCOc1ccc2c(c1)C(=NNC(=O)c1ccccn1)c1cc(OCCN(CC)CC)ccc1-2`, -70.2% (active). As for `Fc1cccc(Cc2c(-c3ccc(Cl)cc3)nc3ccc(Cl)cn23)c1`, the activity change was 0%. With `O=[N+]([O-])c1cccc(S(=O)(=O)NCc2ccccn2)c1`, the activity change is 1.03%.

In the case of `Cc1cc(NC(=O)CSc2ncc(C(F)(F)F)cc2Cl)no1`, the activity change is -2.36%. On to `COc1ccc(OCC(=O)Nc2ccc(NC(=O)c3ccco3)c(C)c2)cc1`, for which the activity change was -2.52%. With `COC(=O)c1ccc(NCC(=O)c2ccccc2)cc1`, the activity change is 6.11%.

As to `CN[C@H]1C[C@H]2c3cc(Oc4ccccc4C)ccc3CCN2C(=O)[C@H]1[C@H](C)O`, the activity change was -12.1%.

On to `COc1ccc(NC(=O)CCNC(=O)Cn2cnc3sc4c(c3c2=O)CCCC4)cc1OC`, for which the activity change is 0.477%. For `CCOc1ccc(-n2c(O)c(/C=N/Nc3nc(C)cc(C)n3)c3ccccc3c2=O)cc1`, the activity change is -6.77%. Take `COC(=O)C1=CN(c2c(C)cc(C)cc2C)C(N)=C(C#N)C1c1cccc(F)c1` (centres undefined): the activity change is 3.08%. For the molecule `COC(=O)[C@@]12C[C@@H](CC(=O)NCCCCc3ccccc3)C(=O)N(Cc3ccccc3)C1=CCC(C)(C)C2`, the activity change was -0.75%.

Turning to `O=S1(=O)CCN(Cc2ccccc2)CC1`, the activity change was 7.73%. For the molecule `CC1(C(=O)NCc2ccc3c(c2)OCO3)CCN1C(=O)Cc1cccc2ccccc12` (centres undefined), the activity change is -3.05%. For the molecule `Cc1ccc(S(=O)(=O)N2C[C@H]3n4c(=O)ccc(=O)n4C[C@H](OC(=O)NC4CCCC4)[C@@]3(O)C2)cc1`, the activity change is 2.31%. Take `C/C(=N\Nc1ccc(Cl)nn1)c1ccccc1O`: the activity change is -87.6% (active). As to `O=C1[C@H]2[C@@H](c3ccc(C(F)(F)F)cc3)N[C@]3(CCCN(Cc4ccc(Cl)cc4)C3=O)[C@H]2C(=O)N1Cc1ccccc1`, the activity change is 5.38%. For `CCOC(=O)[C@]12CCCC=C1N(CCC1=CCCCC1)C(=O)[C@H](CC(=O)N1CCN(C(=O)c3ccco3)CC1)C2`, the activity change is -6.31%. For the molecule `CCc1nc2c(OCc3ccc(Cl)cc3Cl)cccn2c1N(C)C(=O)C(C)C`, the activity change was -14.5%. For `O=C(Nc1ccc(Cl)cc1)C1Cc2c(-c3ccc4c(c3)OCO4)ccnc2O1` (centres undefined), the activity change is -5.12%.

On to `Cc1ccc(C(=O)NC(=S)NCCN2CCOCC2)cc1`, for which the activity change is -5.38%.

As for `CCCCN1C[C@H](c2ccc(Br)cc2)[C@@H](CC(=O)Nc2ccc(Br)cc2)C1=O`, the activity change was -4.21%. Take `O=S(=O)(Nc1ccc2nc(-c3ccco3)[nH]c2c1)c1ccccc1`: the activity change is -18.3%. Take `COc1ccc(-c2cnc3c(c2)C(=O)N([C@H](C)CO)C[C@@H](C)[C@H](CN(C)Cc2ccccc2)O3)cc1`: the activity change was -12.8%. On to `COc1cc2ccc(C(C)=O)c(O)c2cc1OC`, for which the activity change was 3.1%. Then `COCCNC(=O)CSc1nc(N)c(NC(=O)c2ccco2)c(=O)[nH]1`, with 12.4%. Regarding `O=Nc1c(O)cc(O)c2ccccc12`, the activity change was -6.15%. Consider `Cc1cc(NC(=O)CSc2nnc(-c3ccc(Cl)s3)o2)no1`, for which the activity change is -93.2% (active). For `CNc1cncc(-c2ccc(NS(C)(=O)=O)cc2)n1` the value was 0.0496%; for `COc1ccccc1N1CCN(/N=C/c2ccc(O)cc2O)CC1`, -7.8%; for `COc1cccc(CNc2nc(NCc3ccccc3OC)nc3ccsc23)c1`, -7.75%. `Nc1nonc1-n1nnc(C(=O)N/N=C/c2ccccc2O)c1CN1CCCC1`: the activity change is -92.6% (active). As for `CCOc1cc(/C=N/n2cnnc2)c(Br)cc1O`, the activity change was -6.92%. As for `O=C(CSc1cccc2cccnc12)N/N=C/c1cccnc1`, the activity change is -93.9% (active). Then `COc1ccc(CC(=O)Nc2ccccc2NC(=O)c2ccco2)cc1OC`, with 5.07%; and `Cc1nnc(N/N=C/c2ccccn2)[nH]c1=O`, with -90.3% (active). In the case of `Cc1ccc(-n2c(SCC(=O)NCCC3=CCCCC3)nc3n[nH]c(C)c3c2=N)cc1Cl`, the activity change was -20.7%. On to `COc1ccc(Cc2nnc(SCC(=O)Nc3ccc(C)c(Cl)c3)[nH]c2=O)cc1`, for which the activity change was -19.5%.
